Among the data in paper PMC11062922 (Nature Chemical Biology, 2023) are potency estimated from few doses values, retold here.

One assay has as its system AIFM1. Set-up: species or system human, MV4-11 + K-562 + COLO205 + SK-N-BE2 + OVCAR-8. The note with it: read-out: apparent Kd; compound concentrations: 100 nM and 1000 nM (sheet 'Samples'), CATDS: 7.0265848272952805E-2; n = 1.
The subject of the next assay is CLK1. Also noted: species or system human, MV4-11 + K-562 + COLO205 + SK-N-BE2 + OVCAR-8. Conditions: read-out: apparent Kd; compound concentrations: 100 nM and 1000 nM (sheet 'Samples'), CATDS: 0.104887627590219; n = 1.
For a further assay, the system named is CLK4. Also noted: species or system human, MV4-11 + K-562 + COLO205 + SK-N-BE2 + OVCAR-8. Conditions: read-out: apparent Kd; compound concentrations: 100 nM and 1000 nM (sheet 'Samples'), CATDS: 9.5715512322220406E-2; n = 1.
A further assay relates to CSNK1G1. Also noted: species or system human, MV4-11 + K-562 + COLO205 + SK-N-BE2 + OVCAR-8. The note with it: read-out: apparent Kd; compound concentrations: 100 nM and 1000 nM (sheet 'Samples'), CATDS: 5.5121042551324002E-2; n = 1.
The next assay has as its system DAPK3. Set-up: species or system human, MV4-11 + K-562 + COLO205 + SK-N-BE2 + OVCAR-8. Conditions: read-out: apparent Kd; compound concentrations: 100 nM and 1000 nM (sheet 'Samples'), CATDS: 8.3155449206082505E-2; n = 1.
A further assay relates to DCTPP1. Also noted: species or system human, MV4-11 + K-562 + COLO205 + SK-N-BE2 + OVCAR-8. Conditions: read-out: apparent Kd; compound concentrations: 100 nM and 1000 nM (sheet 'Samples'), CATDS: 5.7600915047594299E-2; n = 1.
In the next assay the test system is FN3KRP. Set-up: species or system human, MV4-11 + K-562 + COLO205 + SK-N-BE2 + OVCAR-8. Conditions: read-out: apparent Kd; compound concentrations: 100 nM and 1000 nM (sheet 'Samples'), CATDS: 6.5569795708597098E-2; n = 1.
For another assay, the system named is FN3K. Also noted: species or system human, MV4-11 + K-562 + COLO205 + SK-N-BE2 + OVCAR-8. The note with it: read-out: apparent Kd; compound concentrations: 100 nM and 1000 nM (sheet 'Samples'), CATDS: 6.57741887652563E-2; n = 1.
The test system of the next assay is MAPK3. Set-up: species or system human, MV4-11 + K-562 + COLO205 + SK-N-BE2 + OVCAR-8. The note with it: read-out: apparent Kd; compound concentrations: 100 nM and 1000 nM (sheet 'Samples'), CATDS: 8.8800747421998102E-2; n = 1.
The test system of the next assay is NEK2. Also noted: species or system human, MV4-11 + K-562 + COLO205 + SK-N-BE2 + OVCAR-8. Conditions: read-out: apparent Kd; compound concentrations: 100 nM and 1000 nM (sheet 'Samples'), CATDS: 7.0168858397625197E-2; n = 1.
In the next assay the test system is PBK. Set-up: species or system human, MV4-11 + K-562 + COLO205 + SK-N-BE2 + OVCAR-8. Conditions: read-out: apparent Kd; compound concentrations: 100 nM and 1000 nM (sheet 'Samples'), CATDS: 7.2795732103844296E-2; n = 1.
The next assay has as its target Q6ZSR9 (human, UniProt Q6ZSR9). Also noted: species or system MV4-11 + K-562 + COLO205 + SK-N-BE2 + OVCAR-8. The note with it: read-out: apparent Kd; compound concentrations: 100 nM and 1000 nM (sheet 'Samples'), CATDS: 6.3978551473772294E-2; n = 1.
In another assay the test system is RABL3. Also noted: species or system human, MV4-11 + K-562 + COLO205 + SK-N-BE2 + OVCAR-8. Conditions: read-out: apparent Kd; compound concentrations: 100 nM and 1000 nM (sheet 'Samples'), CATDS: 7.0827671495760899E-2; n = 1.
A further assay concerns TESK1. Set-up: species or system human, MV4-11 + K-562 + COLO205 + SK-N-BE2 + OVCAR-8. The note with it: read-out: apparent Kd; compound concentrations: 100 nM and 1000 nM (sheet 'Samples'), CATDS: 6.7543584282145103E-2; n = 1.
Another assay relates to ADRBK1. Also noted: species or system human, MV4-11 + K-562 + COLO205 + SK-N-BE2 + OVCAR-8. Conditions: read-out: apparent Kd; compound concentrations: 100 nM and 1000 nM (sheet 'Samples'), CATDS: 0.18601551584516901; n = 1.
For a further assay, the system named is FLT3. Set-up: species or system human, MV4-11 + K-562 + COLO205 + SK-N-BE2 + OVCAR-8. The note with it: read-out: apparent Kd; compound concentrations: 100 nM and 1000 nM (sheet 'Samples'), CATDS: 0.87351473919373701; n = 1.
The subject of another assay is NNT. Also noted: species or system human, MV4-11 + K-562 + COLO205 + SK-N-BE2 + OVCAR-8. The note with it: read-out: apparent Kd; compound concentrations: 100 nM and 1000 nM (sheet 'Samples'), CATDS: 0.20642475044215899; n = 1.
For another assay, the system named is PDGFRB. Set-up: species or system human, MV4-11 + K-562 + COLO205 + SK-N-BE2 + OVCAR-8. Conditions: read-out: apparent Kd; compound concentrations: 100 nM and 1000 nM (sheet 'Samples'), CATDS: 0.21575328371949701; n = 1.
The subject of a further assay is AGPS. Also noted: species or system human, MV4-11 + K-562 + COLO205 + SK-N-BE2 + OVCAR-8. The note with it: read-out: apparent Kd; compound concentrations: 100 nM and 1000 nM (sheet 'Samples'), CATDS: 7.5383402334255403E-2; n = 1.
A further assay deals with CDK9. Also noted: species or system human, MV4-11 + K-562 + COLO205 + SK-N-BE2 + OVCAR-8. Conditions: read-out: apparent Kd; compound concentrations: 100 nM and 1000 nM (sheet 'Samples'), CATDS: 8.3924043652499697E-2; n = 1.
The subject of another assay is CDKL5. Also noted: species or system human, MV4-11 + K-562 + COLO205 + SK-N-BE2 + OVCAR-8. The note with it: read-out: apparent Kd; compound concentrations: 100 nM and 1000 nM (sheet 'Samples'), CATDS: 0.33786107354204697; n = 1.
A further assay has as its system CSNK1A1. Set-up: species or system human, MV4-11 + K-562 + COLO205 + SK-N-BE2 + OVCAR-8. The note with it: read-out: apparent Kd; compound concentrations: 100 nM and 1000 nM (sheet 'Samples'), CATDS: 8.0672688589635194E-2; n = 1.
A further assay relates to CSNK1D. Also noted: species or system human, MV4-11 + K-562 + COLO205 + SK-N-BE2 + OVCAR-8. Conditions: read-out: apparent Kd; compound concentrations: 100 nM and 1000 nM (sheet 'Samples'), CATDS: 0.220619974671908; n = 1.
For another assay, the system named is CSNK1E. Also noted: species or system human, MV4-11 + K-562 + COLO205 + SK-N-BE2 + OVCAR-8. The note with it: read-out: apparent Kd; compound concentrations: 100 nM and 1000 nM (sheet 'Samples'), CATDS: 0.1850261885326; n = 1.
A further assay deals with RAB14. Also noted: species or system human, MV4-11 + K-562 + COLO205 + SK-N-BE2 + OVCAR-8. The note with it: read-out: apparent Kd; compound concentrations: 100 nM and 1000 nM (sheet 'Samples'), CATDS: 7.5249376612815694E-2; n = 1.
The next assay has as its system RIOK2. Also noted: species or system human, MV4-11 + K-562 + COLO205 + SK-N-BE2 + OVCAR-8. Conditions: read-out: apparent Kd; compound concentrations: 100 nM and 1000 nM (sheet 'Samples'), CATDS: 0.19530203573374799; n = 1.
The next assay concerns STK26. Also noted: species or system human, MV4-11 + K-562 + COLO205 + SK-N-BE2 + OVCAR-8. Conditions: read-out: apparent Kd; compound concentrations: 100 nM and 1000 nM (sheet 'Samples'), CATDS: 8.25311561999897E-2; n = 1.

The structures appear in SMILES notation.

Chain of Q6ZSR9 (Q6ZSR9 whole entry, looked up): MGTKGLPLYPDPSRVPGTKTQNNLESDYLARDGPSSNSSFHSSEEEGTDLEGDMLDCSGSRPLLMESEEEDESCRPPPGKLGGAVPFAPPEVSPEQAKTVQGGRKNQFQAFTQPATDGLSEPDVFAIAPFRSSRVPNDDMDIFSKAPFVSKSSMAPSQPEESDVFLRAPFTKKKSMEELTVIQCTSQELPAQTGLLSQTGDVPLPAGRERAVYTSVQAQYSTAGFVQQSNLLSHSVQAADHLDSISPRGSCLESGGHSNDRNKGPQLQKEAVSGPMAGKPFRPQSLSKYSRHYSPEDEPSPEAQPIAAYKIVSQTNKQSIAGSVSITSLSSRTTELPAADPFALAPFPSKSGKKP

Turning to `O=C1N=C(NCCc2ccc(F)cc2)S/C1=C\c1ccc2ncccc2c1` [RO4508340-000], the potency estimated from few doses was 1310 nM in the assay on AIFM1; 643 nM in the assay on CLK1; 744 nM with CLK4; 2380 nM in the assay on CSNK1G1; 948 nM in the assay on DAPK3; 2100 nM in the assay on DCTPP1. In addition, the potency estimated from few doses is 1530 nM in the assay on FN3KRP; 1520 nM with FN3K; 844 nM in the assay with MAPK3; 1320 nM in the assay on NEK2; 1220 nM in the assay with PBK; 1620 nM in the assay with Q6ZSR9. In addition, the potency estimated from few doses was 1290 nM in the assay with RABL3 and 1430 nM with TESK1.
With `Cc1cccc(Nc2ncc(-c3ccccc3)o2)c1` [GW632046X], the potency estimated from few doses in the assay on ADRBK1 was 1420 nM; in the assay on FLT3 it was 26.1 nM; with NNT, 1000 nM; in the assay with PDGFRB, 873 nM.
Consider `c1cnn2ncc(-c3ccnc(NCCCN4CCOCC4)n3)c2c1` [GW683109X], for which the potency estimated from few doses was 2080 nM with AGPS; 1290 nM with CDK9; 40.1 nM with CDKL5; 1530 nM in the assay on CSNK1A1; 82.2 nM in the assay on CSNK1D; 118 nM in the assay with CSNK1E. In addition, the potency estimated from few doses with RAB14 is 2100 nM; in the assay on RIOK2, 105 nM; in the assay on STK26, 1390 nM.
